Results published in publication PMC7862700, “An all-to-all approach to the identification of sequence-specific readers for epigenetic DNA modifications on cytosine”.

How the values were obtained:
Test in all cases: DAPPL (digital affinity profiling via proximity ligation, sequencing); 10 mM Tris-HCl pH 7.5, 50 mM NaCl, 1 mM DTT, 4% glycerol, room temperature, 30 min; GST-TFs on glutathione beads, 16-mer random dsDNA library, 0.1% formaldehyde crosslink after washing; high values mean tight binding
[1] = molecular target: T1, FLI1 (Homo sapiens, UniProt Q01543 1-452); conditions: protein: recombinant; tags: N-terminal GST; dsDNA, one strand shown
T1 sequence: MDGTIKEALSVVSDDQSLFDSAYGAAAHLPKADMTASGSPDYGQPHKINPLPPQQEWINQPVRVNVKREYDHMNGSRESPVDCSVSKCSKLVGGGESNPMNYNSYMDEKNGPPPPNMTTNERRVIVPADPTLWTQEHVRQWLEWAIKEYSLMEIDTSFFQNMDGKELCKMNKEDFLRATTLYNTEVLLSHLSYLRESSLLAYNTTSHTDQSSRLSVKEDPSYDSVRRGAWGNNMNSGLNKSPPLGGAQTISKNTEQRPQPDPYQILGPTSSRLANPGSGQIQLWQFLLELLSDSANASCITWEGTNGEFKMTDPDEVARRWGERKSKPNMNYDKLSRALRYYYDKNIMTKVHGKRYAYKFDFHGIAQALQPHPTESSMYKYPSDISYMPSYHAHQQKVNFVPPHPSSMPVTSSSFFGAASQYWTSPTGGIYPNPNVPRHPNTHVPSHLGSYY
How it was run: (§1)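 Sequencing on an Illumina NextSeq500 followed washing, crosslinking with 0.1% formaldehyde, proximity ligation (BsaI/T4 ligase, 1 h, 37 °C) and PCR amplification of pools that had been incubated for 30 min at room temperature with 200 nmole of a random double-stranded 16-mer DNA library in Tris/NaCl/DTT/glycerol buffer. Each pool held DNA-barcoded human transcription factors, expressed in yeast as GST fusions and captured on glutathione beads, plus a tag-only sample. Binding signal is a hexamer's read frequency for a factor divided by its frequency in the tag-only sample.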

[2] = molecular target: T2, ELK1 (Homo sapiens, UniProt P19419 1-428); conditions: protein: recombinant; tags: N-terminal GST; dsDNA, one strand shown
T2 sequence: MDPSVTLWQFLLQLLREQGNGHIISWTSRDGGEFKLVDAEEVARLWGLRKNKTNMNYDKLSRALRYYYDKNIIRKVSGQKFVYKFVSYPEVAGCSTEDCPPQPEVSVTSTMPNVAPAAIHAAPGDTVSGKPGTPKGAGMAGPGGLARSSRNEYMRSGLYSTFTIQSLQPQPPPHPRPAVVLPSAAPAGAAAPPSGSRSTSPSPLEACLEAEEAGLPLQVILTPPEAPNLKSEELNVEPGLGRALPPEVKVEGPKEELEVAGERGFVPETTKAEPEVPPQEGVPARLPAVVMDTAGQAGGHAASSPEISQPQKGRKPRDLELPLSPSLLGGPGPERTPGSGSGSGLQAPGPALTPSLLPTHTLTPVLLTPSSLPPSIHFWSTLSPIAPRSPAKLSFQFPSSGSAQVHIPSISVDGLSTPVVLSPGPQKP
How it was run: as §1

[3] = molecular target: T3, GABPA (Homo sapiens, UniProt Q06546 1-454); conditions: protein: recombinant; tags: N-terminal GST; dsDNA, one strand shown
T3 sequence: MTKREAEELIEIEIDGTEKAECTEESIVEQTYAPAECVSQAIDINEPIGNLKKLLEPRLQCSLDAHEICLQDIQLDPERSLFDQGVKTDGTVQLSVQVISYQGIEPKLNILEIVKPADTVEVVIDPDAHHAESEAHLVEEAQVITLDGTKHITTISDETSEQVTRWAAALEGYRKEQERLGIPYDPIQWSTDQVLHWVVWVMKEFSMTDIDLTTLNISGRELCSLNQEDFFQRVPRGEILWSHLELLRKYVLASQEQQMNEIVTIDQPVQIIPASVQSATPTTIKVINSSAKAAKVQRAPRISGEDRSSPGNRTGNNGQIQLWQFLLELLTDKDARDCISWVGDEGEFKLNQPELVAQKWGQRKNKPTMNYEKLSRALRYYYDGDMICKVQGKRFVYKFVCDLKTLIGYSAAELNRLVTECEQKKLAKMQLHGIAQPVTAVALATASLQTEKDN
How it was run: as §1

[4] = molecular target: T4, ERG (Homo sapiens, UniProt P11308 1-479); conditions: protein: recombinant; tags: N-terminal GST; dsDNA, one strand shown
T4 sequence: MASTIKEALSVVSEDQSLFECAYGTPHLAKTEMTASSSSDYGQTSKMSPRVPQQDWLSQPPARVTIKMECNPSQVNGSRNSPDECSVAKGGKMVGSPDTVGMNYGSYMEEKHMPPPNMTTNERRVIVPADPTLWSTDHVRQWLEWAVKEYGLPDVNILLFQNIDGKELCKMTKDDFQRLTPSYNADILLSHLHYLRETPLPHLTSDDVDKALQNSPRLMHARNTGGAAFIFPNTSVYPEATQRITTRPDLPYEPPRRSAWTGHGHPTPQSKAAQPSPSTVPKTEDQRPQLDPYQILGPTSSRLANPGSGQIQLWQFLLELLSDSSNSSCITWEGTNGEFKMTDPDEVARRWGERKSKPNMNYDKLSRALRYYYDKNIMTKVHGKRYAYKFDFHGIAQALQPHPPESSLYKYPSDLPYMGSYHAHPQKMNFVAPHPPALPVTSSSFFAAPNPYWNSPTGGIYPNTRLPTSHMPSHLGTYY
How it was run: as §1

[5] = molecular target: ELF1 (Homo sapiens, UniProt P32519 1-619); conditions: protein: recombinant; tags: N-terminal GST; dsDNA, one strand shown
ELF1, sequence (P32519 whole entry): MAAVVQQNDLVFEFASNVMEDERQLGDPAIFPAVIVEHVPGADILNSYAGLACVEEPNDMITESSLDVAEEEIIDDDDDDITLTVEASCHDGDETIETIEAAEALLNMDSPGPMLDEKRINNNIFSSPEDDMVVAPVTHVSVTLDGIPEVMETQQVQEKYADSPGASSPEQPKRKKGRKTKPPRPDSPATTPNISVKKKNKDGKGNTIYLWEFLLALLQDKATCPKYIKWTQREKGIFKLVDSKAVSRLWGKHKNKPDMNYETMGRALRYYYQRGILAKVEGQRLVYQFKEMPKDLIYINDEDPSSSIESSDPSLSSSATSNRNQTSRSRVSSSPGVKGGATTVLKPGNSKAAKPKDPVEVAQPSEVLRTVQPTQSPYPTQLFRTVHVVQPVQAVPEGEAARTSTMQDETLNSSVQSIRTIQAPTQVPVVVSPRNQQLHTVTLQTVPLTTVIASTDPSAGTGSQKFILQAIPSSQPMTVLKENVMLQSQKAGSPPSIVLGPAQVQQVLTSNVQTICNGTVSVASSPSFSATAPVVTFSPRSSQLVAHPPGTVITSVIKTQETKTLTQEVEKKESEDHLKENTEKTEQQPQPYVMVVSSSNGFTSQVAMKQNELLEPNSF
How it was run: as §1

[6] = molecular target: T5, EHF (Homo sapiens, UniProt Q9NZC4 1-300); conditions: protein: recombinant; tags: N-terminal GST; dsDNA, one strand shown
T5 sequence: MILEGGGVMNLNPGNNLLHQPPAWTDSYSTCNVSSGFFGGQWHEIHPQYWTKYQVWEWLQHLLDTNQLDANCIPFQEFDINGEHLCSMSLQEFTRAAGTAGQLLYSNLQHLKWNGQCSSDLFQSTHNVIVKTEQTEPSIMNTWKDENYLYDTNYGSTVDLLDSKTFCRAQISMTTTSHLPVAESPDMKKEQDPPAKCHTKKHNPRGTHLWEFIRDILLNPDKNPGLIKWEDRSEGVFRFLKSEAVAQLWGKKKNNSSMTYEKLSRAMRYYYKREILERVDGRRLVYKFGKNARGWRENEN
How it was run: as §1

[7] = molecular target: SPI1 (Homo sapiens, UniProt P17947 1-270); conditions: protein: recombinant; tags: N-terminal GST; dsDNA, one strand shown
How it was run: as §1

[8] = molecular target: SPIB (Homo sapiens, UniProt Q01892 1-262); conditions: protein: recombinant; tags: N-terminal GST; dsDNA, one strand shown
SPIB, sequence (Q01892 whole entry): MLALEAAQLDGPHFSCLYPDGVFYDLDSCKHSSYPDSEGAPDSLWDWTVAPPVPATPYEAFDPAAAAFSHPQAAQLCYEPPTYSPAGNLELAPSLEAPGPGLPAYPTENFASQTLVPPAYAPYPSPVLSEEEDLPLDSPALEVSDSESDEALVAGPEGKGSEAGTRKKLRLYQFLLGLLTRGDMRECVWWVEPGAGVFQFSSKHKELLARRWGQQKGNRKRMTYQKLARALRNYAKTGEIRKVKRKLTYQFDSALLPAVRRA
How it was run: as §1

[9] = molecular target: T6, ELK3 (Homo sapiens, UniProt P41970 1-407); conditions: protein: recombinant; tags: N-terminal GST; dsDNA, one strand shown
T6 sequence: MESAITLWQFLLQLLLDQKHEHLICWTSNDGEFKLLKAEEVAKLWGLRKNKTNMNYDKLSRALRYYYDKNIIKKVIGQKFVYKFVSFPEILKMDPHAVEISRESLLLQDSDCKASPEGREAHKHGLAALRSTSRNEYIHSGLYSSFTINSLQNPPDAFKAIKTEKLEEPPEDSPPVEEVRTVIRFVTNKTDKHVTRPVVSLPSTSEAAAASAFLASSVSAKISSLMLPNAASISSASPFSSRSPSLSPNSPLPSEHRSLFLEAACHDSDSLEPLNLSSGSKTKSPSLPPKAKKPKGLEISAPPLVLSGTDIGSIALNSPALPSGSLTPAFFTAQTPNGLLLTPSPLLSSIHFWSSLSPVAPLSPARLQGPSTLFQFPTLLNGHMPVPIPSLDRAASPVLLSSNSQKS
How it was run: as §1

[10] = molecular target: T7, FEV (Homo sapiens, UniProt Q99581 1-238); conditions: protein: recombinant; tags: N-terminal GST; dsDNA, one strand shown
T7 sequence: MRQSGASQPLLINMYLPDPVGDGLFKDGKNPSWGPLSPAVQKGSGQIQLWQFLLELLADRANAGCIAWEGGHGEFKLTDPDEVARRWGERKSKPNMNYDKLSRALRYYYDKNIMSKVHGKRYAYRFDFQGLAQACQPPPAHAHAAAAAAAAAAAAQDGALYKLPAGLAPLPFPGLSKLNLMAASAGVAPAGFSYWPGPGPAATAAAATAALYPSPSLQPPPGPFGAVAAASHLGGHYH
How it was run: as §1

[11] = molecular target: ETV5 (Homo sapiens, UniProt P41161 1-510); conditions: protein: recombinant; tags: N-terminal GST; dsDNA, one strand shown
ETV5, sequence (P41161 whole entry): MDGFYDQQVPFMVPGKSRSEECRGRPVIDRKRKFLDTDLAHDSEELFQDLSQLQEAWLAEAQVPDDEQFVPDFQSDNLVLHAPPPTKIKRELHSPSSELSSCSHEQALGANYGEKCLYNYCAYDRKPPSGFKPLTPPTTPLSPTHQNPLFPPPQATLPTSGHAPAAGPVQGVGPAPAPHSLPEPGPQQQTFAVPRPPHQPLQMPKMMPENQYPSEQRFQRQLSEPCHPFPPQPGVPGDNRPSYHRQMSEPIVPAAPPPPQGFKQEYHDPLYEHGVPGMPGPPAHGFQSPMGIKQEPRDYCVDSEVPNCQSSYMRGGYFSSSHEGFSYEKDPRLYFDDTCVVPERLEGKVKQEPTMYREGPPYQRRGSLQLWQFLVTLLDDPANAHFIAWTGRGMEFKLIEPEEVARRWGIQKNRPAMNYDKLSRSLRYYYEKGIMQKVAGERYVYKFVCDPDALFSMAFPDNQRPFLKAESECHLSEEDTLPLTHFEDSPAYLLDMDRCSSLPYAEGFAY
How it was run: as §1

[12] = molecular target: HSF1 (Homo sapiens, UniProt Q00613 1-529); conditions: protein: recombinant; tags: N-terminal GST; chain copies: 3; dsDNA, one strand shown
HSF1, sequence (Q00613 whole entry): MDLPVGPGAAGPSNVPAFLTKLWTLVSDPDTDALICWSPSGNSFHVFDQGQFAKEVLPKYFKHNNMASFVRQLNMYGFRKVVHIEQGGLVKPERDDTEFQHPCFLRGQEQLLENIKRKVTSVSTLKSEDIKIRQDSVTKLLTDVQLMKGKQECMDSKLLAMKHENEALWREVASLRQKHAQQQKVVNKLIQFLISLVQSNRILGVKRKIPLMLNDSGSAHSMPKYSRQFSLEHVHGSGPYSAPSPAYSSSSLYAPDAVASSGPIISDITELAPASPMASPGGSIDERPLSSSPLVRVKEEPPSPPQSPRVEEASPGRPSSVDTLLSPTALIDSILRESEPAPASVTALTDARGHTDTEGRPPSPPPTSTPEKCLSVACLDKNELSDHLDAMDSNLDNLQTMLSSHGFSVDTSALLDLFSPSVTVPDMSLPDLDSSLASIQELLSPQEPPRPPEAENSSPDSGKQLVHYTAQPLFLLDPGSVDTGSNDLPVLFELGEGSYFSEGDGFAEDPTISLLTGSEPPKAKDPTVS
How it was run: as §1

[13] = molecular target: T8, SPIC (Homo sapiens, UniProt Q8N5J4 1-248); conditions: protein: recombinant; tags: N-terminal GST; dsDNA, one strand shown
T8 sequence: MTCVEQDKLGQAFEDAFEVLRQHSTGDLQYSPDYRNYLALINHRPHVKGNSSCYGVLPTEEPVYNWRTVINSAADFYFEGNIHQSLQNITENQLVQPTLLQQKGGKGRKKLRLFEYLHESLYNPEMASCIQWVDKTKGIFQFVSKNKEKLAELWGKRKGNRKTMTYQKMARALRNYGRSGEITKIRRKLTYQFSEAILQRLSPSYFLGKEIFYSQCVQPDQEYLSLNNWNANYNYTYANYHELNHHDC
How it was run: as §1

[14] = molecular target: ELF4 (Homo sapiens, UniProt Q99607 1-663); conditions: protein: recombinant; tags: N-terminal GST; dsDNA, one strand shown
ELF4, sequence (Q99607 whole entry): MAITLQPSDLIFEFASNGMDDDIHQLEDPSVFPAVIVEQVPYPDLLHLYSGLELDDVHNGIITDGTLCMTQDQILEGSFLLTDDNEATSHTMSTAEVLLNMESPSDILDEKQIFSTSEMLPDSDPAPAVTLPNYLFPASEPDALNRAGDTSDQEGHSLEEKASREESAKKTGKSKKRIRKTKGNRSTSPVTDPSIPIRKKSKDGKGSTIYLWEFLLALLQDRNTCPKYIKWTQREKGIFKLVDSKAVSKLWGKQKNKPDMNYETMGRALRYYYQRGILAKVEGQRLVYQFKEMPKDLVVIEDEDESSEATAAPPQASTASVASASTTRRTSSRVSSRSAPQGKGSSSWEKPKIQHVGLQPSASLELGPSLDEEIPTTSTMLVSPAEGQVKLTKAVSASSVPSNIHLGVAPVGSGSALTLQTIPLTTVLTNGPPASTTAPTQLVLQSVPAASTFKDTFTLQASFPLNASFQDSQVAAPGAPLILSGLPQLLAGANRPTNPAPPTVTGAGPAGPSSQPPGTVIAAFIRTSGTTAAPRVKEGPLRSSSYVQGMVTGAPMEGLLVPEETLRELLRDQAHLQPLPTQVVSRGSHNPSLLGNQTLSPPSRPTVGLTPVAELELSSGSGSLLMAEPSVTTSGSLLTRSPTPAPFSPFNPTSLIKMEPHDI
How it was run: as §1

[15] = molecular target: T9, ELK4 (Homo sapiens, UniProt P28324-2 1-405); conditions: protein: recombinant; tags: N-terminal GST; dsDNA, one strand shown
T9 sequence: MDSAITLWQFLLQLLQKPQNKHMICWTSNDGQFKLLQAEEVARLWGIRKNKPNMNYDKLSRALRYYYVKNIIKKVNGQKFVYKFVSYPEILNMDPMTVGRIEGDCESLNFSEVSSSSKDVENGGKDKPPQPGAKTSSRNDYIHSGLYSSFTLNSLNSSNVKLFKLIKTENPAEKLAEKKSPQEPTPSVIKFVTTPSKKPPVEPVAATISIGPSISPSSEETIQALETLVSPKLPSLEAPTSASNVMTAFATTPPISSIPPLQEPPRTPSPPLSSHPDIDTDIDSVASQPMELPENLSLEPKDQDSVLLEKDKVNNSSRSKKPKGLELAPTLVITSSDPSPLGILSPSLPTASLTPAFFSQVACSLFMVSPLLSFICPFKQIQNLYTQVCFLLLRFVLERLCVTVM
How it was run: as §1

[16] = molecular target: T10, ETV2 (Homo sapiens, UniProt O00321 1-342); conditions: protein: recombinant; tags: N-terminal GST; dsDNA, one strand shown
T10 sequence: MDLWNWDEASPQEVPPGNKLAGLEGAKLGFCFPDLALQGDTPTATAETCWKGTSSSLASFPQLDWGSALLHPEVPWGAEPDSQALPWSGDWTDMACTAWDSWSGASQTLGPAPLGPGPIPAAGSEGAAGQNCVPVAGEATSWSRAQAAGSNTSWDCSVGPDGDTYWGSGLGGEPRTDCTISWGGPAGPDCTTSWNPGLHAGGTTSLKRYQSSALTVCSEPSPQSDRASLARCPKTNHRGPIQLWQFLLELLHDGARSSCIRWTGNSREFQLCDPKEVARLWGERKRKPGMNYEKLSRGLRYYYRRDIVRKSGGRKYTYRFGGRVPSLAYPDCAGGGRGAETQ
How it was run: as §1

[17] = molecular target: T11, ELF3 (Homo sapiens, UniProt P78545 1-371); conditions: protein: recombinant; tags: N-terminal GST; dsDNA, one strand shown
T11 sequence: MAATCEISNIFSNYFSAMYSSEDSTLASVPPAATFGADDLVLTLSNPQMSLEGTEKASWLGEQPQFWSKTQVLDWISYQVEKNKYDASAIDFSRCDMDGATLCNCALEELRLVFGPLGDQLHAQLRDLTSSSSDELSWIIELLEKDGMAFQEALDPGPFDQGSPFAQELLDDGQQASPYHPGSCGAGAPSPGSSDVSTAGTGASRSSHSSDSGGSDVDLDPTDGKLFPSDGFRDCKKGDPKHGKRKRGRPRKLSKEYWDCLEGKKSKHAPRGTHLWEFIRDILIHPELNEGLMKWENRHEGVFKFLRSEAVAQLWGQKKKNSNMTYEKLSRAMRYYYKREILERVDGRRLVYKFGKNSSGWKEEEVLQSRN
How it was run: as §1

[18] = molecular target: CRX (Homo sapiens, UniProt O43186 1-299); conditions: protein: recombinant; tags: N-terminal GST; dsDNA, one strand shown
CRX, sequence (O43186 whole entry): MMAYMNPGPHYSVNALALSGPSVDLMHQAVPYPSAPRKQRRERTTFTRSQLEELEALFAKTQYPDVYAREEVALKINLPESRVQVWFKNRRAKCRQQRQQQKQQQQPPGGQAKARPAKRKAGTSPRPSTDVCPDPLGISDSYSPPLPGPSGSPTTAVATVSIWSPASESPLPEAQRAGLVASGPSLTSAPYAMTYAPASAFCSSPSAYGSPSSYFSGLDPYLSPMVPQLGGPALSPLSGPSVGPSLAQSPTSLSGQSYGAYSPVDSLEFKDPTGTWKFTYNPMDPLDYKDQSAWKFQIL
How it was run: as §1

[19] = molecular target: ETV1 (Homo sapiens, UniProt P50549 1-477); conditions: protein: recombinant; tags: N-terminal GST; dsDNA, one strand shown
ETV1, sequence (P50549 whole entry): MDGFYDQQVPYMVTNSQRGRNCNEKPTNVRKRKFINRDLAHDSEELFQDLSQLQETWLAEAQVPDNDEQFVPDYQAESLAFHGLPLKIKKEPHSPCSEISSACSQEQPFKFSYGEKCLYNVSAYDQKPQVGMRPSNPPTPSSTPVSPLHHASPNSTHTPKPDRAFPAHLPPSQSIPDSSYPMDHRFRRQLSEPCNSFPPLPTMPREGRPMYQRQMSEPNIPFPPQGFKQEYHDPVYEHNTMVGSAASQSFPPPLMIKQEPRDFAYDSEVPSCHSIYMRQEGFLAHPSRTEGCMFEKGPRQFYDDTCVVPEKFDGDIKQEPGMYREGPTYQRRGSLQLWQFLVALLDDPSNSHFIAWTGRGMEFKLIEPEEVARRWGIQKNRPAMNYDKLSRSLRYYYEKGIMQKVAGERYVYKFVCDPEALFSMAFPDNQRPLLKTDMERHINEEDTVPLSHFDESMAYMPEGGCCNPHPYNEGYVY
How it was run: as §1

## CTACTT
[1]
  binding signal: 1.85 fold enrichment (6-mer frequency, TF over GST control)
[2]
  binding signal: 1.77 fold enrichment (6-mer frequency, TF over GST control)
[3]
  binding signal: 1.72 fold enrichment (6-mer frequency, TF over GST control)
[4]
  binding signal: 1.96 fold enrichment (6-mer frequency, TF over GST control)
[5]
  binding signal: 1.85 fold enrichment (6-mer frequency, TF over GST control)
[6]
  binding signal: 1.92 fold enrichment (6-mer frequency, TF over GST control)
[7]
  binding signal: 2.05 fold enrichment (6-mer frequency, TF over GST control)
[8]
  binding signal: 1.96 fold enrichment (6-mer frequency, TF over GST control)
[9]
  binding signal: 1.88 fold enrichment (6-mer frequency, TF over GST control)
[10]
  binding signal: 2.08 fold enrichment (6-mer frequency, TF over GST control)
[11]
  binding signal: 1.78 fold enrichment (6-mer frequency, TF over GST control)
[12]
  binding signal: 1.44 fold enrichment (6-mer frequency, TF over GST control)
[13]
  binding signal: 1.89 fold enrichment (6-mer frequency, TF over GST control)
[14]
  binding signal: 1.82 fold enrichment (6-mer frequency, TF over GST control)
[15]
  binding signal: 1.87 fold enrichment (6-mer frequency, TF over GST control)
[16]
  binding signal: 1.84 fold enrichment (6-mer frequency, TF over GST control)
[17]
  binding signal: 1.89 fold enrichment (6-mer frequency, TF over GST control)
[18]
  binding signal: 1.78 fold enrichment (6-mer frequency, TF over GST control)
[19]
  binding signal: 1.89 fold enrichment (6-mer frequency, TF over GST control)
